# From PubChem BioAssay
# OPRM1-OPRD1 ag: agonists of human mu-delta opioid receptor heterodimerization; AID 504326; P35372+P41143; 340,000 tested, 0.3% active; activation, % at 9.3 µM; cells, OPRM1-OPRD1 heterodimerization, luminescence
# OPRM1-OPRD1 inv: inverse agonists of human mu-delta opioid receptor heterodimerization; 340,000 tested, 0.21% active; P35372+P41143; inhibition, % at 9.3 µM; cell-based MOR-DOR heterodimer luminescence, inverse agonism; in the data active = inhibition above about 22%, passing the limit was not always enough
# HTR5A ag ctr: HTR5A agonism, opioid heterodimer counter-screen; P47898; HTR5A agonist assay, luminescence, cell-based; activation, % at 9.3 µM; AID 504692; 340,000 tested, 0.61% active; in the data active = activation mostly above about 9.5%, no sharp cut-off; inactive = mostly below about 7.6%
# HTR5A inv ag: inverse agonist of human HTR5A in OPRM1-OPRD1 counter-screen; HTR5A cell line, luminescence, inverse agonism; inhibition, % at 9.3 µM; 340,000 tested, 0.083% active; AID 504634; in the data active = inhibition mostly above about 23%, no sharp cut-off; inactive = mostly below about 18%
# MOR-DOR ag conf: confirmation of human OPRM1-OPRD1 heterodimerization agonists. activation, % at 9.3 µM. 830 tested, 45% active. cells, MOR-DOR heterodimerization, luminescence complementation. shares compounds with OPRM1-OPRD1 ag
# HTR5A ag ctr2: activates human HTR5A in OPRM1-OPRD1 agonist counter-screen; activation, % at 9.3 µM; shares compounds with OPRM1-OPRD1 ag; AID 504905; HTR5A agonist counterscreen, cell luminescence; 830 tested, 8% active; in the data active = activation above about 17%
# Numbers stand for hits; i = inactive; nt = no result shown. Hits are enriched below; roughly 1.1% of the tested compounds scored in any of these assays. Rule as the data show it, unless noted: active = activation above about 18%; inactive = the rest.
SMILES,OPRM1-OPRD1 ag,OPRM1-OPRD1 inv,HTR5A ag ctr,HTR5A inv ag,MOR-DOR ag conf,HTR5A ag ctr2
COc1ccc(C)cc1N(CC(=O)Nc1cccnc1)S(=O)(=O)c1ccc(C)cc1,69.3,i,i,i,i,i
CCC1Oc2ccccc2N(CC(=O)NC2CCCC2)C1=O (stereo not drawn),i,i,i,i,nt,nt
CCCC(=Nc1ccccc1OC)C1=C(O)CC(c2ccccc2)CC1=O (stereo not drawn),i,i,i,i,nt,nt
CCCCN(C)CCN1C(=O)C2C(C(=O)Nc3ccc(C)cc3)C3C=CC2(O3)C1C(=O)NC1CCCCC1 (stereo not drawn),i,i,i,i,nt,nt
O=C(Nc1ccc(C(F)(F)F)cc1[N+](=O)[O-])O[C@H]1[C@H](Cc2ccccc2)NS(=O)(=O)[C@H]2C[C@@H]3C=C[C@]12O3,18.5,i,i,i,i,i
Nc1ccc2c(c1Cl)C(=O)c1ccc(N)c(Cl)c1C2=O,i,i,i,i,nt,nt
CCn1c(=O)c(C(=O)NCc2cccnc2)c(O)c2ccccc21,18.8,i,i,i,28.7,i
COc1ccc(CN2CCCCCC2)cc1Br,i,i,i,i,nt,nt
C=CC[C@H](CC(=O)N[C@H](CO)Cc1ccccc1)C(=O)N[C@@H](COC(=O)[C@H](CC=C)CC(=O)OC(C)(C)C)Cc1c[nH]c2ccccc12,i,i,i,i,nt,nt
CCOC(=O)c1c(C)[nH]c(O)c1C=Nc1ccc(Cl)cc1,38.7,i,i,i,i,i
Oc1ccccc1C=NNc1nc2ccccc2s1,i,i,i,i,nt,nt
COc1ccc2c(=O)c3c(=O)n(-c4ccccc4)c(-c4ccc(C)cc4)nc3oc2c1,i,i,i,i,nt,nt
COc1ccc([N+](=O)[O-])cc1NCC(=O)Nc1cccc(S(=O)(=O)N2CCCC2)c1,i,i,i,i,nt,nt
Cc1ccc2nc(-c3ccc(NC(=O)Cc4cccs4)cc3)[nH]c2c1,23,i,i,i,i,i
Cc1ccc2[nH]c3c(N4CCc5ccccc5C4)ncnc3c2c1,371.4,i,i,i,i,19.4
CCc1ccc(C(=O)c2cnc3ccc(OC)cc3c2N2CCN(CC)CC2)cc1,111,i,i,i,i,i
CCOC(=O)c1c(NC(=O)c2ccccc2Cl)sc2c1CCc1ccccc1-2,i,i,i,i,nt,nt
COc1ccc(OC)c(NC(=O)COC(=O)[C@H](Cc2ccccc2)NC(=O)c2ccco2)c1,i,i,i,i,nt,nt
Cc1ccc(C)c(-n2cc(CNCCCn3cccn3)c(-c3ccccc3)n2)c1,242.7,i,i,i,218.2,i
CC(=O)c1sc(NC(=O)c2ccc(F)c(S(=O)(=O)N3CCOCC3)c2)nc1C,i,i,i,i,nt,nt
CCOC(=O)C1=C(Cc2ccc(F)cc2)C(=O)c2ccccc2C1=O,18,i,i,i,i,27
CCc1ccc2nc(N(CCCN(C)C)C(=O)c3ccc(S(=O)(=O)N(C)C4CCCCC4)cc3)sc2c1,19,i,i,i,50,i
CCOC(=O)CNC(=O)CSc1nc(Cc2cccs2)nc2ccccc12,i,i,i,i,nt,nt
O=C(/C=C/c1ccco1)OCC(=O)c1cccc([N+](=O)[O-])c1,i,29,i,i,nt,nt
COC(=O)c1ccc(C(=S)NCC2(N(C)C)CCCCC2)cc1,37,i,i,i,i,70
SMILES,OPRM1-OPRD1 ag,OPRM1-OPRD1 inv,HTR5A ag ctr,HTR5A inv ag,MOR-DOR ag conf,HTR5A ag ctr2
CSCCC(NS(=O)(=O)c1ccc(C)cc1)C(=O)N1CCN(C(c2ccccc2)c2ccccc2)CC1 (stereo not drawn),57.1,i,i,i,i,i
Cc1ccc(NC(=O)Cc2nc(COC(=O)Cc3cccc(C(F)(F)F)c3)cs2)cc1,i,i,i,i,nt,nt
Cc1sc(NC(=S)Nc2ccc(F)cc2)c(C(N)=O)c1C,i,i,i,i,nt,nt
CC(=O)Nc1ccc(S(=O)(=O)NCc2nc(-c3ccccc3Cl)no2)cc1,i,i,i,i,nt,nt
COC(=O)c1ccccc1NC(=O)c1ccc(Cn2cc(Cl)cn2)o1,19,i,i,i,i,i
Cc1cccc(-n2nc(C(=O)c3ccco3)cc(-c3nc4ccccc4[nH]3)c2=N)c1,31,i,i,i,i,i
COc1ccc(OC)c(NC(=S)N(CCc2c(C)[nH]c3ccccc23)Cc2cccs2)c1,i,i,i,i,nt,nt
CC1=C/C(=N\OS(=O)(=O)c2ccccc2)C(C)=CC1=O,78,i,11,i,47,i
